# Measurements as given in PubChem BioAssay AID602447 (National Center for Advancing Translational Sciences (NCATS), 2012).
# Results filed as inconclusive are left out. Activity calls are given as the source filed them. The rule behind the calls is not given here.
# Target: Beta-2 adrenergic receptor (Homo sapiens) (UniProt P07550)
# Assay: qHTS for antagonists of the Thyroid Stimulation Hormone Receptor: Hit Validation with Beta-2 Adrenergic Receptor
# Conditions: B2AR-expressing cells, cAMP HTRF, antagonist counterscreen; hits give high values
# Text: The thyroid-stimulating hormone receptor (TSHR) is a member of the 7 trans-membrane-spanning receptor (7TMR) family of cell surface receptors. TSHR-mediated hyperthyroidism is important in thyroid pathology. The development of small molecule antagonists of TSHR may lead to therapeutic approaches for TSHR-mediated hyperthyroidism caused by constitutively activating mutations or stimulating auto-antibodies associated with Graves' disease. Graves' disease is the leading cause of hyperthyroidism and is caused by autoantibodies that stimulate TSHR (TsAbs) causing thyroid growth and unregulated overproduction of thyroid hormones and existing treatments have liabilities (agranulocytosis). In addition, TSHRs are known to be expressed in multiple extrathyroidal tissues including bone, brain, kidney, testis, fat and cells of the immune system but the role of the TSHR in these tissues is not clear. Therefore, TSHR antagonists/inverse agonists could be used as probes of extrathyroidal TSHR function. Finally, TSHR inverse agonists, which are a subclass of antagonists that inhibit agonist-independent (or basal or constitutive) TSHR signaling, could be used to inhibit TSH-independent signaling in patients with recurrent or metastatic thyroid cancer who are receiving thyroid hormone to suppress TSH. […]
# Beta-2 adrenergic receptor (Homo sapiens), sequence (P07550 whole entry, looked up): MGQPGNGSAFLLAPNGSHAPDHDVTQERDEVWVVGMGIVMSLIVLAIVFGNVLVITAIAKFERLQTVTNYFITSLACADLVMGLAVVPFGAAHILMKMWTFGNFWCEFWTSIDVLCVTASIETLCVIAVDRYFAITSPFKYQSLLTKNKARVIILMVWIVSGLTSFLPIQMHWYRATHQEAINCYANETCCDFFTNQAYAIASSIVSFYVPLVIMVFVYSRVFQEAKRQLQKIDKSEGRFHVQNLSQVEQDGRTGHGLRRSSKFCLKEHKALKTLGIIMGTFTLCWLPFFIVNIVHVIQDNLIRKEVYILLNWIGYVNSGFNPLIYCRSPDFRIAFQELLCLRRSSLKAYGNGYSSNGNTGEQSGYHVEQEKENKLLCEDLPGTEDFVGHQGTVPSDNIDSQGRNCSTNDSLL
smiles,measurement,value
N#CC(C#N)=NNc1ccc(-n2ccc(C(F)(F)F)n2)cc1,max inhibition,91.9% (active)
